{"source": "PubChem BioAssay AID2240", "about": "(Broad Institute, 2010)", "note": "About 100 (0.27%) of roughly 37,000 compounds were called active. This excerpt belongs to a sample that is enriched for actives. Values without a mark were called inactive. Rule as the data show it: active = inhibition above about 85%; inconclusive = no clear call, values can overlap the other calls; inactive = below about 68%."}
{"test": "inhibitors of MITF, primary screen, MITF inhibitor project, cell-based, luminescence (AID 2240);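 also: human melanocyte line stably carrying TRPM1 promoter luciferase reporter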", "conditions": "TRPM1 promoter luciferase, 24 h, hits give high values, concentration not given here"}
{"smiles": "CN[C@@H]1C[C@H]2O[C@@](C)([C@@H]1OC)n1c3ccccc3c3c4c(c5c6ccccc6n2c5c31)C(=O)NC4", "inhibition": "106% (active)"}
{"smiles": "CCCN(C/C=C/I)C1CCc2ccc(O)cc2C1", "note": "(stereo not given)", "inhibition": "-11.9%"}
{"smiles": "C[C@H]1O[C@@H](O[C@H]2CC[C@]3(CO)C4CC[C@]5(C)[C@@H](C6=CC(=O)OC6)CC[C@]5(O)[C@@H]4CC[C@H]3C2)[C@H](O)[C@H](O)[C@@H]1O[C@@H]1O[C@H](CO)[C@@H](O)[C@H](O)[C@H]1O", "note": "(stereo not given in full)", "inhibition": "10.7%"}
{"smiles": "COc1ccc2[nH]cc(CCNCc3ccc(Br)cc3)c2c1", "inhibition": "-13.8%"}
{"smiles": "CCCCC/C=C\\C/C=C\\C/C=C\\CCCCCCC(=O)NCCO", "inhibition": "-1.85%"}
{"smiles": "c1ccc2c(c1)[I+]c1ccccc1-2", "inhibition": "90% (active)"}
{"smiles": "C[C@H]1CCC/C=C/C2C[C@H](O)C[C@H]2[C@H](O)/C=C\\C(=O)O1", "note": "(stereo not given in full)", "inhibition": "108% (active)"}
{"smiles": "COc1ccc(CNCc2nc3ccccc3c(=O)n2-c2ccc(F)cc2)cc1", "inhibition": "8.31%"}
{"smiles": "CC(C)c1c(CN(C)C(C)Cc2ccccc2)n(C)n(-c2ccccc2)c1=O", "note": "(stereo not given)", "inhibition": "20.5%"}
{"smiles": "CC=C1CN2C3CC1C1(C(=O)OC)C2CC2(c4ccccc4N(C)C32)C1O", "note": "(stereo not given)", "inhibition": "4.01%"}
{"smiles": "c1cncc(CNCCc2c[nH]c3ccccc23)c1", "inhibition": "1.76%"}
{"smiles": "COc1ccccc1N1C(=O)NC(=O)C(CCc2ccncc2)(Cc2cccc3ccccc23)C1=O", "note": "(stereo not given)", "inhibition": "7.09%"}
{"smiles": "COC1=CC23CCN(C)[C@H](Cc4cc(OC)c(OC)cc42)C3=CC1=O", "inhibition": "2.51%"}
{"smiles": "CN(C)C(=O)Oc1cc(OC(=O)N(C)C)cc(C(O)CNC(C)(C)C)c1", "note": "(stereo not given)", "inhibition": "-14.7%"}
{"smiles": "Cc1ncsc1CCCl", "inhibition": "-1.18%"}
